Assay results from PubChem BioAssay (NCI).
This is part of a sample that, as a whole, favours compounds with a hit. Of some 83,000 tested, about 20% had one in any assay.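 Single-concentration screen, 48 h exposure, 96-well plates. Endpoint: percent growth. Below 10 = active.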 A number with no mark means an inactive call.

system: NCI-H226 lung; assay: NCI-60 one-dose screen, 48 h (100 = growth as untreated, 0 = no growth, -100 = all killed); conditions: 10 µM unless noted

Compound | growth [%]
CN(C)CCNc1nc2ccccc2c2c(=O)c3ccccc3sc12 | 36.5
Nc1nc2ccc(CNc3ccc(C(=O)NC(CC(=O)O)C(=O)O)cc3)cc2c(=O)[nH]1 (centres undefined) | 57.4
CC12CCC3C(CCC4CC(O)CCC43C)C1C/C(=C/O)C(=O)O2 (centres undefined) | 96.6
COc1cc(/C=C/C(=O)c2ccc(Oc3ncnc4ccccc34)cc2)cc(OC)c1OC | 98.5
Nc1n[nH]c2cccc(C#Cc3cccc(NC(=O)c4cccc(C(F)(F)F)c4)c3)c12 | 44
COc1ccc(-c2nn(-c3ccc(NC(=O)c4ccc(Cl)c(C(F)(F)F)c4)cc3)cc2-c2ccncc2)cc1Cl | 70.5
CCCN1C(=O)CSC1=Nc1ccc2cc3ccc(N=C4SCC(=O)N4CCC)cc3nc2c1 | 32.2
CCOC(=O)C1=C(N)Oc2cc(OC)ccc2C1c1ccc(F)c(F)c1 (centres undefined) | 68
CC(C(C(=O)N1CCCCC1)N1CCCCC1)N1CCCCC1 (centres undefined) | 109
COc1ccc2c(-c3ccc(F)cc3)c(C#N)c(=NC(C)=O)oc2c1 | 89.6
COc1ccc(-c2nnc(SCC(=O)Nc3ccc(C(=O)/C=C/c4ccc(Cl)cc4)cc3)o2)cc1OC | 85.7
COc1cccc(/C=N/C(=S)NC2(C)C3CCC(C3)C2(C)C)c1O (centres undefined) | 93.1
CC1(C)N=C(N)N=C(N)N1c1ccc(OCC(=O)Nc2ccccc2)c(Cl)c1 | 99.7
FC(F)(F)c1cn(CCN2CCOCC2)c2ncnc(Cl)c12 | 101
